# Source: PubChem BioAssay (National Center for Advancing Translational Sciences (NCATS))
# Rows were chosen to be rich in hits. Some 5.4% of all compounds tested hit in one or more screens of this group.
# Six1-Eya2 blk = qHTS Assay for Inhibitors of the Six1/Eya2 Interaction; AlphaScreen GST-Six1/His-Eya2 binding, biochemical; active compounds read low; activity change, % (concentration not given with the values); 360,000 tested, 0.56% active; AID 651725, 2012; in the data active = activity change below about -65%; inconclusive = mostly about -30% to -63%; note: % is set by controls: 0 for no effect and ±100 for the full control effect
# Target sequence (O00167 whole entry, looked up): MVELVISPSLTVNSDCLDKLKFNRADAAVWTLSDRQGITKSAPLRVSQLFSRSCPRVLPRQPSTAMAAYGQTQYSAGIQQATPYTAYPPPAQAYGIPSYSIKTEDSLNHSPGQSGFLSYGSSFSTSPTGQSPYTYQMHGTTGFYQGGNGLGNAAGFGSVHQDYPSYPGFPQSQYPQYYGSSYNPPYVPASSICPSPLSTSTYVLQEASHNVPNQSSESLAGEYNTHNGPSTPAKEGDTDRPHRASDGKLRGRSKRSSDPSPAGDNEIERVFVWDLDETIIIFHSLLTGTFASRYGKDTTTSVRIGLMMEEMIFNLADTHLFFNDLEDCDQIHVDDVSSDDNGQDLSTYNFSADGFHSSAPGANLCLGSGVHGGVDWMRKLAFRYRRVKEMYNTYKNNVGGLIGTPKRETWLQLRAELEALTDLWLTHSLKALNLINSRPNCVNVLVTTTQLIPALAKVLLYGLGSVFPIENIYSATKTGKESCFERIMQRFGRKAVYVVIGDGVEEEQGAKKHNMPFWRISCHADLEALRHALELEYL
# Target sequence (Q15475 whole entry, looked up): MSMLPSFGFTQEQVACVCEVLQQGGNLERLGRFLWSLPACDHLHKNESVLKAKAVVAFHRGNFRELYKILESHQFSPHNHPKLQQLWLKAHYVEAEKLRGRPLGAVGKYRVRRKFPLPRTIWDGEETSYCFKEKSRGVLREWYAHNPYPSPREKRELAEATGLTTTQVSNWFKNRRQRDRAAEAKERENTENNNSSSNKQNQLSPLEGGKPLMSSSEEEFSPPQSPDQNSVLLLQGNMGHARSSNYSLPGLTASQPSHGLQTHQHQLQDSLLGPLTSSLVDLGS
#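 AlphaScreen luminescence read after one hour at 37 °C in darkness. Pin-transferred compounds met GST-Six1 and His-Eya2 protein (5X stock 250 nM/500 nM) plus glutathione donor and Ni-chelate acceptor beads (5X, 50 ug/mL).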
# Gal4-VP16 FLuc = VP16 counterscreen qHTS for inhibitors of ROR gamma transcriptional activity; 310,000 tested, 3.5% active; Potency, µM (doses to about 53.6 µM), for the others: top-dose activity, negative = inhibition, hits mostly inhibitors; Drosophila S2 Gal4-VP16 UAS-luciferase, luminescence, 20 h;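 note: Gal4-VP16 expression switched on by copper sulfate through the metallothionein promoter; potency is the fitted concentration of half-maximal effect; % is set by controls: 0 for no effect and ±100 for the full control effect; nearly all actives have a fitted effect of over 50% in size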
# RORgamma inh = qHTS for inhibitors of ROR gamma transcriptional activity | Drosophila S2 Gal4-RORgamma UAS-luciferase reporter, 20 h | Potency, µM (highest dose often 53.6 µM), inactives show top-dose activity change, negative = inhibition, usual class: inhibitors | AID 2551, 2010 | Nuclear receptor ROR-gamma (Mus musculus), P51450 | 310,000 tested, 5.4% active; note: potency is the fitted concentration of half-maximal effect; % is set by controls: 0 for no effect and ±100 for the full control effect; nearly all actives have a fitted effect of over 60% in size
#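 Schneider cells (Drosophila), stable Gal4 DBD–ROR gamma + UAS-luc; 1 hr cmpd preincubation; Cu2+ induction 700 uM final; 20 hr ambient; luminescence.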
# p53 reactivator = qHTS assay for re-activators of p53 using a Luc reporter; H1299 p53-A138V BP100-luciferase reporter, luminescence, 24 h; 320,000 tested, 0.063% active; Potency, µM (highest dose often 92.2 µM), for inactives: top-dose activity change, positive = activation, hits mostly activators; AID 504706, 2011; note: potency is the fitted concentration of half-maximal effect; % of control where 0% means no effect; nearly all actives have a fitted effect of over 45% in size
#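 p53-null H1299 cells stably carrying temperature-sensitive p53-A138V and a BP100-luciferase reporter were pinned with compounds (4-point, 1:5 series) and held 24 hrs at 37 deg C. Luminescence was read 10 min after detection reagent.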
# CtBP-E1A blk = qHTS Assay for Inhibitors of the CtBP/E1A Interaction. activity change, % (test concentration not listed). CtBP / adenovirus E1A interaction (AlphaScreen). AlphaScreen GST-E1A/His-CtBP binding, 1536-well; active compounds read low. 340,000 tested, 0.49% active; in the data active = activity change below about -65%; inconclusive = mostly about -30% to -63%; note: % is set by controls: 0 for no effect and ±100 for the full control effect
#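 Homogeneous bead-based format: GST-tagged E1A captured on glutathione donor beads, His-tagged CtBP on nickel acceptor beads; compounds precede bead addition by 2 h at 37 °C.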
# * hit, by the source's call; ? = inconclusive; · = no result shown; [ ] = remark or other dose. Unless noted, calls come from the whole dose curve; as a rule, active = well fitted curve in the direction sought with a large enough effect; inconclusive = small, poorly fitted or top-dose-only effect, or another doubt; inactive = no such curve, though single readings can be large; an effect the other way counts as inactive or inconclusive.
SMILES,Six1-Eya2 blk,Gal4-VP16 FLuc,RORgamma inh,p53 reactivator,CtBP-E1A blk
COc1ccccc1NC(=O)Cn1c(C)cc(=O)c2cccc(OC)c21,-23.3,28.2µM*,-32.9%,6.2%,?
CCOc1ccccc1C(=O)NC(C(=O)OCC(=O)Nc1nnc(-c2ccccc2)o1)C(C)C (stereo unspecified),?,5.01µM*,2.24µM*,3.3%,?
Cn1ccnc1SCC(=O)c1ccc2ccccc2c1,-5.0,?,11.2µM*,22.1%,0.0
Cc1cccc(NC(=S)NCCC(c2ccccc2)c2ccccc2)c1,-15.9,7.08µM*,3.98µM*,3.9%,-17.1
Cc1cccc(NC(=O)CSc2ncnc3sc(C)c(C)c23)n1,-6.2,-11.6%,16.2%,-5.0%,-0.5
CC1=C(C(=O)N2CCCCCC2)CC(CC(=O)NC2CCCC2)C(=O)N1CCC1=CCCCC1 (stereo unspecified),-0.3,·,·,·,3.2
Cc1ccccc1NC(=S)Nc1ccccn1,-24.1,1.58µM*,0.501µM*,-7.6%,·
CCn1c(Sc2ccc([N+](=O)[O-])cn2)nnc1-c1ccco1,22.7,?,10µM*,-10.2%,24.4
CCCCCCCCCCC(C)=O,·,1.9%,7.7%,·,·
Cc1ccc(-c2cc(C(=O)N3CCc4ccccc4C3)[nH]n2)cc1C,6.6,-4.0%,1µM*,6.7%,·
COc1ccc(-c2n[nH]c(=S)n2Cc2ccco2)cc1,-1.2,?,15.8µM*,0.8%,6.2
N#Cc1ccc(C23CC4(C2)[C@H](CN(Cc2cccnc2)[C@@H]4c2ccccc2)C3c2ccccc2)cc1 (stereo partly specified),-1.3,-16.2%,-7.7%,5.0%,·
NC(=S)N1CCCc2ccccc21,-1.3,?,6.31µM*,5.3%,-1.1
COc1ccccc1N(C)S(=O)(=O)c1ccc(C(=O)N2CCCc3ccccc32)cc1,-11.4,-18.1%,39.8%,9.8%,-0.8
COC(=O)N1CCC2(CCCN(c3ncccn3)C2)CC1,·,-3.4%,2.5%,·,·
COc1ccc(NC(=S)NCCCN2CCCC2)cc1,-3.5,6.4%,12.8%,4.8%,11.8
C=CCN=C1N[C@@H](c2ccc(Br)cc2)C(C(=O)OC)=C(C)N1Cc1ccccc1,·,-14.4%,28.8%,·,·
c1ccc(Cn2c(NCc3ccco3)nc3ccccc32)cc1,-12.2,2.3%,-31.8%,-7.4%,-7.1
CCc1nc2ccccc2n1CCC(C)C,9.1,12.6µM*,10µM*,1.5%,1.6
Cc1cc(C)cc(Oc2ccccc2/C=N\O)c1,-2.8,11.2µM*,?,19.5%,-3.8
COc1cc(/C=N/NC(=O)c2cccc(NC(=O)c3ccccc3C)c2)ccc1O,?,-7.7%,33.6%,5.7%,?
COc1cccc(OC(=O)c2cc3ccccc3oc2=O)c1,-18.2,2.6%,15.7%,7.9%,-1.1
O=C(Nc1ccccc1Oc1ccccc1)C1CCCC1,7.7,-4.8%,13.3%,-5.2%,11.6
Cc1ccc(-n2c(COc3cccc(C)c3)n[nH]c2=S)cc1,13.5,?,?,-2.4%,0.0
Cc1ccc(F)cc1-c1ccc(C(=O)N=C(N)N)o1,·,-2.0%,-43.5%,·,·
SMILES,Six1-Eya2 blk,Gal4-VP16 FLuc,RORgamma inh,p53 reactivator,CtBP-E1A blk
Cc1ccc(S(=O)(=O)N2CCOCC2)cc1C(=O)NCC1CCCO1 (stereo unspecified),11.4,0.0%,-0.3%,3.3%,-1.1
Cc1ccccc1OCCCN1C(=O)C(=O)c2cccc(C)c21,-3.5,11.2µM*,35.5µM*,-4.7%,-3.2
CS(=O)(=O)c1ccc(Cl)c(NC(=O)CCl)c1,11.7,-66.3%,14.1µM*,-12.5%,-17.0
O=C(CSC(=S)N1CCCC1)N/N=C/c1c(O)[nH]c(=S)[nH]c1=O,-90.5*,·,·,-0.7%,-92.9*
Cc1nc2cc(-c3ccccc3)sc2c(=O)n1N,1.6,1.58µM*,0.708µM*,17.4%,-0.2
Cc1cc(C)c(S(=O)(=O)N(C2=NCCS2)S(=O)(=O)c2c(C)cc(C)cc2C)c(C)c1,-5.6,-8.1%,15.8µM*,8.0%,5.0
